Screens (PubChem BioAssay)
Rows were chosen to be rich in hits. Some 6.5% of all compounds tested hit in one or more screens of this group.
HCMV inh: qHTS Assay for inhibitors of the human cytomegalovirus (HCMV). HFF cells, HCMV-luciferase reporter, 72 h; active compounds read low. activity change, negative = inhibition, % at 57.5 µM. hit rate 4.5% among 410,000. AID 1259415, 2018; in the data active means activity change below about -60%; inconclusive means no clear call, values can overlap the other calls; inactive means above about -39%
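Compounds were evaluated in HFFs infected with an HCMV luciferase reporter virus (MOI 1 PFU/cell). Luciferase in lysates collected 72 h post infection served as the replication measure.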
VACV Venus inh: qHTS for Stage-Specific Inhibitors of Vaccinia Orthopoxvirus: Venus Reporter Primary qHTS | Potency, µM (titrated, usually from 36.5 µM), without a hit: at the highest dose activity change, negative = inhibition, actives largely listed as inhibitors | Vaccinia virus Venus reporter expression, fluorescence | hit rate 0.46% among 330,000; calls by dose curve; tested in A549 cells; further: potency means the concentration at half of the fitted maximal effect; nearly all actives have a fitted effect of over 30% in size
Vaccinia mCherry: qHTS for Stage-Specific Inhibitors of Vaccinia Orthopoxvirus: mCherry Reporter Primary qHTS; Vaccinia virus mCherry reporter infection, fluorescence; Potency, µM (top dose mostly 36.5 µM), for the others: at the highest dose activity change, negative = inhibition, most hits filed as inhibitors; hit rate 0.63% among 310,000; AID 720579, 2013; calls by dose curve; tested in A549 cells; further: potency means the concentration at half of the fitted maximal effect; nearly all actives have a fitted effect of over 35% in size
FMDV inh: High Throughput Screening for Foot and Mouth Disease Virus Antivirals; FMDV antiviral cell-based qHTS; Potency, µM (titrated, usually from 57.9 µM), without a hit: at the highest dose activity change, negative = inhibition, most hits filed as inhibitors; hit rate 1.2% among 410,000; AID 1159524, 2015; calls by dose curve; tested in HEK293T cells; further: read-out not given here; potency means the concentration at half of the fitted maximal effect; nearly all actives have a fitted effect of over 45% in size
Lassa entry inh: qHTS for Inhibitors of binding or entry into cells for Lassa Virus | AID 540256, 2011 | Potency, µM (series often up to 37.9 µM), for the others: at the top dose activity change, negative = inhibition, most hits filed as inhibitors | hit rate 1.2% among 300,000 | Lassa virus pseudotype entry inhibition, cell reporter; calls by dose curve; tested in HEK293 cells; further: potency means the concentration at half of the fitted maximal effect; nearly all actives have a fitted effect of over 50% in size
MARV entry inh: qHTS for inhibitors of binding or entry into cells for Marburg Virus. Marburg virus pseudotyped entry inhibition, cell reporter. Potency, µM (highest dose often 37.8 µM), for inactives: at the top dose activity change, negative = inhibition, actives largely listed as inhibitors. hit rate 1.8% among 300,000; calls by dose curve; tested in HEK293 cells; further: potency means the concentration at half of the fitted maximal effect
Numbers without * were called inactive; i = inactive; ? = inconclusive; · = no result given; ! = repeats disagree; [ ] = dose if it differs, or a comment. On the % scale 0 is the no-effect control and ±100 the full control effect.

SMILES | HCMV inh | VACV Venus inh | Vaccinia mCherry | FMDV inh | Lassa entry inh | MARV entry inh
CCCN(CCC)S(=O)(=O)c1ccc2c(c1)N(CC(=O)NC(C)c1ccccc1)C(=O)CS2 (configuration not stated) | 0 | -19% | -22% | -8% | -25%[46.1 µM] | ·
Nc1nc(Cl)cc(N2CCC(c3cc(-c4ccc(Cl)cc4Cl)n[nH]3)CC2)n1 | -100* | · | · | ? | ? | ?
COc1ccc(-c2nn(-c3ccccc3)cc2/C=N/N2C(=O)CSC2=S)cc1 | -96* | · | · | 35% | ? | ?
O=C(C[n+]1cccc(Cl)c1)c1ccc(F)cc1 | · | -9% | 17% | · | · | ·
COc1ccc(OC)c(CNC(=O)c2cc3cc4ccc(OC)cc4nc3o2)c1 | 10 | -5% | -14% | -17% | -15%[46.1 µM] | -5%[46.1 µM]
O=C(NCCO)c1ccc(Oc2ccc(C(F)(F)F)cc2[N+](=O)[O-])cc1 | -20 | -9% | -32% | -11% | 16% | -18%[46.1 µM]
Cc1ccc2c(C)c(C(=O)Nc3nnc(C)s3)oc2c1 | -99* | 2% | -6% | 30% | -9% | 8%
Oc1ccccc1CNc1cccc2cccnc12 | -5 | 9% | -2% | 69% | ? | ?
Cc1cc(C(=O)c2ccc(Cl)cc2)c(NC(=O)CCl)s1 | -23 | -20% | ? | 25µM* | -3% | ?
COC(=O)C1=C(c2ccc(-c3ccccc3)c(F)c2)C[C@@H]2CC[C@H]1N2C(=O)N1CCCC1 | -72* | ? | 22µM* | -8% | · | ·
CCN(CC)c1ccc(/C=C2\NC(=O)NC2=O)cc1 | 6 | -15% | -24% | 2% | -4% | -13%
CCn1cc([N+](=O)[O-])c(C(=O)Nc2ccn(Cc3ccccc3)n2)n1 | -74* | -12% | i | -11% | 12% | 5%
COc1cc2nc(C3CCC3)nc(N3CCN(c4ccccc4OC)CC3)c2cc1OC | 25 | ? | ? | ? | ? | ?
Cc1ccc(NC(=S)Nc2ccc(Cl)c(Cl)c2)c(OC(F)F)c1 | -75* | ? | i | ? | 2% | ?
Cc1ccc(-n2nc(C)c(NC(=O)CCl)c2C)cc1C | -103* | ? | ? | -19% | 11µM* | ?
Cn1c(-c2cccc(F)c2)cc2cnc(Nc3cccnc3)cc21 | 7 | · | · | · | · | ·
CC(CNc1nc2ccccc2c2nc(-c3ccccc3)nn12)c1ccccc1 (configuration not stated) | -94* | 1% | 0% | ? | · | 11%[46.1 µM]
O=C(Nc1ncccn1)c1cc(-c2ccc(F)cc2)nc2ccccc12 | -31 | -11% | -20% | 32µM* | 5%[46.1 µM] | 3%[46.1 µM]
Cc1ccc(F)cc1C(=O)N1CCCCC1c1cc(C(=O)Nc2ccncc2)no1 (configuration not stated) | -16 | · | · | · | · | ·
COc1cccc2c1[C@H](C=Cc1ccccc1)[C@@H]([C@H](O)CO)OC2 | · | · | · | · | -31%[14.3 µM] | -11%[14.2 µM]
NC(=S)N/N=C/c1ccc(-c2cc(Cl)cc(Cl)c2)o1 | ? | ? | · | -26% | -29% | -29%
COc1ccc(-n2c(=O)c3c4c(sc3n(Cc3ccc(F)cc3)c2=O)CCCC4)c(OC)c1 | -9 | -8% | -10% | -27% | 4%[46.1 µM] | 5%[46.1 µM]
C=CCNCCCCOc1ccc(OCc2ccccc2)cc1 | -69* | · | · | 29% | · | ·
COc1cccc(S(=O)(=O)NCc2ccc(C(=O)Nc3ccc(Cl)c(Cl)c3)cc2)c1 | ? | ? | · | ? | -15% | ?
CCOC(=O)N1CCC(NC(=O)c2cnn(-c3ccc(F)cc3)c2-n2cccc2)CC1 | -4 | -8% | -7% | -34% | 13%[46.1 µM] | ·
SMILES | HCMV inh | VACV Venus inh | Vaccinia mCherry | FMDV inh | Lassa entry inh | MARV entry inh
C#CCN(Cc1ccccc1)S(=O)(=O)C=C | -5 | 1.6µM*! | ? | ? | · | ·
COc1ccc2nc3c(cc2c1)c(NC(=O)c1cccs1)nn3CC(C)C | -84* | ? | · | 2% | -19% | ?
Cc1sc(NC(=O)CSC2=NCCS2)nc1-c1ccccc1 | -24 | -13% | -20% | ? | ? | ?
O=C1/C(=C/c2ccccc2Cl)SC(=S)N1CCCC(=O)N(CCO)c1ccccc1 | -91* | · | · | ? | · | ·
CN1CCN(CC2(O)CCN(S(=O)(=O)c3ccc(Cl)cc3)CC2)CC1 | -69* | -9% | -10% | -24% | 4% | ?
Cc1ccc(NC(=O)c2cc(-c3cc(Cl)ccc3C)n[nH]2)cc1NS(C)(=O)=O | -83* | -21% | -2% | 25µM* | · | ·
Nc1nc(N)c2nc(CNc3ccc(C(=O)NC(CCC(=O)O)C(=O)O)cc3)cnc2n1 (configuration not stated) | · | -9% | -8% | · | ? | 0.022µM*!
CC(CCc1ccccc1)NC(=S)NC1CCCCC1 (configuration not stated) | -39 | -10% | -7% | 4% | 2% | 4%[46.1 µM]
CN(C)c1ccc(CN(Cc2ccco2)C(=O)COc2ccc(F)cc2)cc1 | -26 | -13% | -16% | 0% | 5.6µM* | ?
CC1CCC(NC(=O)c2ccc(CSc3nc4ccncc4n3Cc3ccc(F)cc3)cc2)CC1 (configuration not stated) | -93* | ? | ? | ? | -12%[46.1 µM] | ?
Cc1ccc2nc(COc3ccccc3NC(=O)c3ccc(F)cc3)cc(=O)n2c1 | -3 | -15% | -16% | -10% | -1%[46.1 µM] | ·
COc1ccccc1C(=O)Nc1ccc2nc(SCC(=O)N3CCCC3)sc2c1 | -14 | -16% | -10% | ? | -1%[46.1 µM] | 7%[46.1 µM]
Nc1ccc(C#Cc2cncnc2Nc2ccc(OCc3cccc(F)c3)c(Cl)c2)cc1 | · | · | · | · | 3.1µM* | ·
Cc1c(C(=O)NC2CCN(Cc3ccccc3)C2)oc2c(Cl)cccc12 (configuration not stated) | -30 | -10% | ? | -29% | 10µM* | ?
CCN(CC)CCCNC(=O)CSc1nc(-c2ccc(OC)cc2)cc(C(F)(F)F)n1 | -37 | -13% | -3% | 0% | -2%[46.1 µM] | ·
COc1nc(C)ccc1-c1noc(-c2ccccn2)n1 | 71 | · | · | -40% | 8.2µM* | ?
O=C1c2ccc(-c3nc4ccccc4o3)cc2C(=O)N1Cc1cccnc1 | -25 | -1% | -15% | · | 7% | 0%
